Cycloheximide cs: counter-screen hit for Shiga toxin inhibitors, cycloheximide. cell reporter, cycloheximide protein synthesis inhibition counterscreen. max response, %. 12% of 300,000 active; in the data active = max response mostly above about 13%, no sharp cut-off; inactive = mostly below about 14%; also: read at 38.3 µM for the half of the compounds with a filed dose; 0% is about no effect
NS1 function inh: influenza NS1 inhibition | Potency, µM (series often up to 46.1 µM), inactives show at the top dose activity, positive = more growth | 0.4% of 270,000 active; calls by dose curve; also: potency is read from the fitted curve at half-maximal effect; actives are rising curves; nearly all actives have a fitted effect of over 50% in size
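A cell-based growth assay was used: compounds that relieve NS1-induced slow growth of budding yeast raise OD600. Assay medium was yeast nitrogen base with ammonium sulphate and -URA supplement, pH 6.0, with 2% galactose.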
Pf growth 48h: P. falciparum growth inhibition at 48 hours (one generation) | P. falciparum luciferase growth in erythrocytes, 48 h | Potency, µM (highest dose often 28.7 µM), without a hit: top-dose activity change, negative = inhibition, usual class: inhibitors | 5.9% of 310,000 active | AID 504832; also: potency is read from the fitted curve at half-maximal effect; % is scaled to controls: 0 for no effect and ±100 for the full control effect
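Luciferase-expressing P. falciparum in infected erythrocytes (2% hematocrit, 0.1% parasitemia final) in RPMI 1640/0.5% Albumax were exposed to compound for 48 hours at 37 C, 5% CO2; growth read as luminescence.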
Shiga inhibitor: inhibitors of Shiga toxin in Vero cells; Vero cells, Shiga toxin protein synthesis inhibition reporter; inhibition, % at 38.7 µM; 9.2% of 290,000 active; AID 2315; in the data active = inhibition mostly above about 28%, no sharp cut-off; inactive = mostly below about 43%; also: 0% is about no effect
Pf growth 96h: P. falciparum growth inhibition at 96 hours; P. falciparum luciferase reporter growth, 96 h; Potency, µM (series often up to 28.7 µM), inactives show at the highest dose activity change, negative = inhibition, most hits filed as inhibitors; 6.9% of 320,000 active; AID 504834; also: potency is read from the fitted curve at half-maximal effect; % is scaled to controls: 0 for no effect and ±100 for the full control effect
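P. falciparum expressing integrated firefly luciferase grown in erythrocytes (2% hematocrit, 0.05% parasitemia final) with compounds for 96 hours at 37 C, 5% CO2. Growth inhibition read as loss of luminescence after adding luciferase detection reagent.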
FBPA Giardia inh: inhibitors of Giardia lamblia fructose-1,6-bisphosphate aldolase | Potency, µM (titrated, usually from 59.6 µM), for the others: top-dose activity, negative = inhibition, hits mostly inhibitors | purified Giardia FBPA | A8B2U2 | AID 2451 | 0.71% of 290,000 active; also: potency is read from the fitted curve at half-maximal effect; % is scaled to controls: 0 for no effect and ±100 for the full control effect; nearly all actives have a fitted effect of over 55% in size
Target sequence (A8B2U2 whole entry, looked up): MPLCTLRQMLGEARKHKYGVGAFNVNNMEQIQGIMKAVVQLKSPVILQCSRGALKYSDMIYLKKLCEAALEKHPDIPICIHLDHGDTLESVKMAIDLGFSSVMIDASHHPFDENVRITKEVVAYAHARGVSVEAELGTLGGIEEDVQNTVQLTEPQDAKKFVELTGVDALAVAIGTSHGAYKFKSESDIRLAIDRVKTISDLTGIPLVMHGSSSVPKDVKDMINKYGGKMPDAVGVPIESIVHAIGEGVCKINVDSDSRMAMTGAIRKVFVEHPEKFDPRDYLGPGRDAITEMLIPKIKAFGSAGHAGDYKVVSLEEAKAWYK
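Giardia FBPA (40 nM reagent) was preincubated 10 min at RT with compound (up to 57.5 uM final), then substrate plus GAPDH/TPI/NAD/arsenate coupling system with diaphorase/resazurin was added; resorufin fluorescence (525/598 nm) was read after 20 min.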
Starred values were filed as active, the others as inactive; i = inactive; ? = inconclusive; / = no result given; [ ] = another dose, or the depositor's remark. This is a sample that favours compounds with a hit; in the whole collection about 21% have one here. Unless noted, calls follow the shape of the dose curve; as a rule, active = well fitted curve in the direction sought with a large enough effect; inconclusive = small, poorly fitted or top-dose-only effect, or another doubt; inactive = no such curve, though single readings can be large; an effect the other way counts as inactive or inconclusive.

SMILES | Cycloheximide cs | NS1 function inh | Pf growth 48h | Shiga inhibitor | Pf growth 96h | FBPA Giardia inh
Cc1ccc2cc(C)c3nnc(SCC(=O)N4CCCc5ccccc54)n3c2c1C | 1.7 | 10.5% | 9.28µM* | -5.7 | 5.22µM* | -7.7%
Cn1cc(-c2ccccc2C(=O)O)c(=O)c2ccccc21 | -2.4 | 7.5% | / | -0.8 | 7.9% | -0.8%
Cc1nc2ccccc2c(=O)n1NC(=O)c1ccc(F)cc1Cl | -2.0 | -3.2% | 6.6% | 2.2 | 9.28µM* | -0.8%
COc1ccc(-c2cc(C(=O)N3CCC4(CC3)OCCO4)c3ccccc3n2)cc1 | 24.9* | -34.1% | 19.2% | 38.7 | 23.1% | /
CC1=C(C(=O)Nc2ccccc2)C(c2ccco2)C(C#N)=C(SCc2ccccc2)N1 (stereo not drawn) | 6.8 | -2.2% | 8.28µM* | -7.7 | / | -12.2%
Cc1cnc(NC(=O)c2ccc(-c3ccc([N+](=O)[O-])cc3)o2)s1 | / | / | ? | / | 6.57µM* | /
O=C(C1CC(=O)N(C2CCCC2)C1)N1CCN(c2cccc(Cl)c2)CC1 (stereo not drawn) | -3.7 | 1.1% | ? | -7.4 | 2.0% | /
CCOc1cc(/C=C(\C#N)C(N)=O)cc(CSc2ccccc2)c1O | -1.4 | / | / | 18.7 | / | -6.4%
CC(NC(=O)CCN1N=C(c2ccccc2)CCC1=O)c1ccc2c(c1)OCCO2 (stereo not drawn) | 6.5 | / | 0.0% | -5.5 | 18.7% | -11.3%
CCOC(=O)N1CCN(C2=C(NS(=O)(=O)c3ccc(C)cc3)C(=O)c3ccccc3C2=O)CC1 | 11.3 | 18.4% | 8.28µM* | 13.1 | 3.29µM* | /
Cc1cccc(-n2c(Cc3ccccc3)nnc2SCC(=O)N2CCOCC2)c1 | 1.0 | -9.9% | / | -8.7 | 4.15µM* | 4.8%
COCCNc1ncnc2ccc(-c3ccccc3OC)cc12 | / | / | / | / | / | -0.2%
O=C(c1ccco1)N1CCN(C(=S)Nc2ccccc2C(F)(F)F)CC1 | -1.7 | -0.1% | 1.9% | -6.5 | 48.9% | /
CCCn1c(N)c(C(=O)CSc2nnc(C3CC3)n2-c2ccccc2)c(=O)[nH]c1=O | / | / | ? | / | 10.4µM* | /
CCc1ccc(Nc2n[n+](-c3ccccc3)c(-c3ccc(OC)c(Br)c3)s2)cc1 | 25.5* | 10.4% | 0.9% | 33.1* | 4.65µM* | ?
CC(=O)Nc1cc2c(cc1NC(=O)Cn1nc(-c3ccccc3)ccc1=O)OCCO2 | -2.6 | 10.3% | -23.5% | -1.8 | -13.0% | /
COc1ccc(C(=O)Nc2cc(OC)nc(OC)n2)cc1 | 18.6* | -9.5% | 164.4% | 52.7* | -1.1% | 2.7%
CCOc1ccccc1Nc1nc2ccccc2[nH]1 | 17.2* | -11.9% | ? | 22.1 | / | -0.3%
CC(=O)Nc1ccc(NC(=O)c2ccc(COc3ccc(C)cc3)o2)cc1 | 19.4* | 12.8% | 0.0% | 111.0* | 9.28µM* | 8.0%
CCn1cnnc1SCC(=O)c1c(N)n(C2CC2)c(=O)[nH]c1=O | / | / | -11.6% | / | ? | /
O=C1CCN(Cc2ccccc2)CCN1CCOc1ccccc1 | 41.7* | -25.3% | 75.1% | 76.3* | 85.0% | -2.2%
CC1CC(C)CN(CCCNC(=O)CN2C(=O)c3cccnc3Oc3ccc(Cl)cc32)C1 (stereo not drawn) | -2.7 | 0.3% | 10.4µM* | -14.8 | ? | /
Cc1nc(N)sc1N=Nc1ccccc1C(F)(F)F | 44.7* | -1.4% | -16.7% | 112.2* | ? | 14.2%
CCC1CCCCN1CC(=O)c1c(C)[nH]c2ccccc12 (stereo not drawn) | 12.9 | -2.1% | 3.6% | 22.3 | -27.3% | -15.9%
O=C(C1CCN(Cc2ccccc2)CC1)N1CCN(C/C=C/c2ccccc2)CC1 | -2.0 | -10.2% | -24.8% | -8.1 | -13.5% | -26.2%
SMILES | Cycloheximide cs | NS1 function inh | Pf growth 48h | Shiga inhibitor | Pf growth 96h | FBPA Giardia inh
O=[N+]([O-])c1ccc(C(O)CN2CCN(Cc3ccccc3)CC2)cc1 (stereo not drawn) | -1.0 | 3.4% | ? | -0.5 | ? | -0.1%
COC(=O)c1ccc(S(=O)(=O)NNC(=O)c2ccc(S(=O)(=O)N3CCCCC3)cc2)cc1 | 7.7 | 11.4% | 1.2% | -10.6 | -15.7% | -6.3%
O=C1OC(COc2ccc(Br)cc2)CN1c1ccccc1 (stereo not drawn) | -0.7 | 4.5% | 20.5% | -12.7 | -1.9% | 5.2%
CCCC[n+]1ccn(C2=C([O-])c3ccccc3C(=O)/C2=N\S(=O)(=O)c2ccc(Cl)cc2)c1 | 4.7 | -3.5% | ? | 45.6 | 3.7µM* | ?
CC(=O)N1CCC2(CCCN(C(c3ccccc3)c3ccccc3)C2)CC1 | / | / | / | / | / | -4.7%
Cc1ccc(N=C2NC(=O)CS2)cc1 | 3.0 | -7.1% | -1.7% | 14.6 | 94.7% | 0.3%
CC(C)[C@H](NC(=O)N1c2ccccc2NC(=O)[C@@H]1C(C)C)C(=O)N[C@H](Cc1ccccc1)C(=O)O | 2.3 | 16.4% | -1.5% | -4.1 | -2.7% | -5.9%
COc1cccc(NC(=O)[C@@H](NC(=O)N2C[C@H]3C[C@@H](C2)c2cccc(=O)n2C3)C(C)C)c1 | -2.2 | 12.7% | 17.2% | 2.0 | 8.3% | 1.8%
CN(CC(=O)Nc1cccc(S(=O)(=O)N2CCCC2)c1)CC(=O)Nc1ccc(Cl)c(C(F)(F)F)c1 | / | / | 14.7µM* | / | ? | /
Cc1nn(CC(=O)N(C)C)c(C)c1S(=O)(=O)N1CCOCC1 | / | / | -2.2% | / | -14.3% | /
CCCN(CCC)[C@@H]1CCc2c(F)ccc(O)c2C1 | / | 0.0% | / | / | / | -10.7%
COc1ccc(-c2nnc(SCC(=O)c3ccc[nH]3)n2-c2ccccc2)cc1 | 33.9* | 12.7% | 28.7% | 81.5* | ? | 1.4%
CCOc1ccc(-c2cc(C)[n+](CCc3ccc(OC)c(OC)c3)c(-c3ccc(OCC)cc3)c2)cc1 | -2.5 | -47.2% | ? | -4.4 | ? | 4.9%
O=C(Cc1ccccc1)NC(=S)Nc1ccc(OC(F)F)cc1 | 17.8* | -2.9% | 0.0% | 38.6* | ? | -1.2%
O=C(Cc1ccc(Br)cc1)N1CCN(Cc2ccccc2)CC1 | 18.4* | -26.2% | ? | 21.3 | ? | 0.5%
CN(C)c1cccc(C(=O)NCc2ccccc2)c1 | 33.6 | / | i | 59.5 | 5.1% | -3.1%
COc1ccc2nc(N3CCCCC3)c(C#N)cc2c1 | 64.1* | -17.5% | ? | 124.0* | 14.1% | 17.8µM*
O=C(CSc1ccccc1)N1CCC2(CC1)OCCO2 | 36.2* | -6.4% | 153.2% | 53.9* | / | 9.0%
CCN1CCN(CCCNC(=O)CN2C(=O)c3cccnc3Oc3ccc(Cl)cc32)CC1 | -5.6 | -1.8% | 2.5% | -7.9 | ? | /
CC(C)(C)c1ccc(Oc2ncccc2NC(=O)c2cccs2)cc1 | -1.9 | -12.0% | -16.2% | 16.2 | -16.2% | -6.1%
CCCCn1c(SCC(=O)OCC)nc2c(sc(=S)n2-c2ccccc2OC)c1=O | -1.1 | 13.0% | ? | -3.2 | 20.1% | 1.8%
Cc1cccc(N=C2NN=C(c3c(C)[nH]c4ccccc34)CS2)c1 | 5.6 | 24.7% | 2.62µM* | 13.1 | 1.47µM* | -8.8%
CCCc1cc2c(c(=O)o1)C(O)C1OC1C2=O (stereo not drawn) | / | / | / | / | / | -4.1%[12.9 µM]
Cc1ccc(-c2nc3ccccc3c(=O)n2-c2cc(C)ccn2)cc1 | 30.1* | 6.2% | -7.3% | 47.7 | 6.8% | 5.3%
